ST2 IL33 inh – inhibitors of human ST2 (IL1RL1) binding to IL-33; 78,000 compounds, 2.3% hits; AlphaLISA ST2-Fc/biotin-IL-33 interaction, 1 h; inhibition, % for hits at 17 µM; AID 1259354; Q01638; in the data active = inhibition above about 30%
Target sequence (Q01638 whole entry, looked up): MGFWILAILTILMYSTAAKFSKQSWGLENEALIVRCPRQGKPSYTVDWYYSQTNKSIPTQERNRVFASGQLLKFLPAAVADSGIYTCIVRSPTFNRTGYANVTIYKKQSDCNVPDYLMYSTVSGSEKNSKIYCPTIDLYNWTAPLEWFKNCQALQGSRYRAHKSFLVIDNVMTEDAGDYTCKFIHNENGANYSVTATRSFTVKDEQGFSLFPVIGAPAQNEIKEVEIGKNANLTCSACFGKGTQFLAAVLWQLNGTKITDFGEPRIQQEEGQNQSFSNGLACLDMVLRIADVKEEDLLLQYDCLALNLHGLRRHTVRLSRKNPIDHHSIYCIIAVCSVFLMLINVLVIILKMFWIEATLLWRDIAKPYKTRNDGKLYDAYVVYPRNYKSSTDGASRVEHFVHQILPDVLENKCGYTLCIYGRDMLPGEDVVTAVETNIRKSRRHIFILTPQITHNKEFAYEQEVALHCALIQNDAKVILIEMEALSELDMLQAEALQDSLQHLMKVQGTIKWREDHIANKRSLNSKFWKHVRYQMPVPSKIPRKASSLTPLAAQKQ
Numbers stand for hits; . = inactive. The full list was thinned out, with hits kept by preference.

SMILES	ST2 IL33 inh
Cn1ncc2c(NCc3n[nH]c4c3CCCCC4)nc(-c3cccnc3)nc21	.
Cc1nc2ccc(NC(=O)N3CCN(c4ccccc4)CC3)cc2nc1C	.
CC(C)n1cc(CN(Cc2ccc(F)cc2)CC2CCCO2)cn1 (configuration not stated)	.
Cc1nn(CCNS(=O)(=O)NCc2ccccc2)c(C)c1Cl	.
O=C1CC(c2cccs2)CC2=C1C(c1cccc([N+](=O)[O-])c1)Nc1ccccc1N2 (configuration not stated)	.
O=C(NCc1ccc(Cl)c(Cl)c1)c1ccccc1Br	.
CC(=O)Nc1ccc(S(=O)(=O)NCc2ccccc2)cc1	.
CC1(C(=O)NC2CCCC2)CCC(=O)N1Cc1ccco1 (configuration not stated)	.
O=C(NCCc1ccccc1)C1C2C=CC3(CN(Cc4ccccc4Cl)C(=O)C13)O2 (configuration not stated)	.
CCOCCSc1nc2c(c(=O)[nH]1)C(C1CCCC1)Cc1ccccc1-2 (configuration not stated)	.
Oc1ccc(/C=C/c2ccc(/C=C/c3ccc(O)cc3)c(Br)c2)cc1	.
CC(C)c1ccc(NC(=O)c2ccc3c(c2)NC(=O)C2CCCCN32)cc1 (configuration not stated)	99%
C=CCOc1nc2c(c(=O)n(C)c(=O)n2C)n1C	.
CN(Cc1nc2ccc(F)cc2[nH]1)Cc1nc(C(c2ccccc2)c2ccccc2)no1	.
O=C1OC(c2cccc(I)c2)=N/C1=C\c1ccc([N+](=O)[O-])cc1	.
CN1CCC(N2CC[C@@H]3[C@H]2C(=O)NC[C@H](CCC(=O)N2CCC(O)CC2)N3C)CC1	.
CN1CCN(c2nc3c(c(=O)n(C)c(=O)n3C)n2CCSc2nc3ccccc3o2)CC1	.
NC(=O)C1CCCN(S(=O)(=O)c2ccc(F)cc2)C1 (configuration not stated)	.
CN(Cc1ncccc1C(=O)O)Cc1nc2ccccc2n1C	.
COC(=O)c1c(C)oc2cc(Br)c(OCc3ccc(C)cc3)cc12	.
CC(C(=O)O)n1cnc2scc(-c3ccc(Br)cc3)c2c1=O (configuration not stated)	.
C=CCN1CCN(c2ncnc3c2CCN(C(=O)c2cccnc2)C3)CC1	.
COc1ccc(OCCN(C)Cc2ccccc2)cc1	.
O=[N+]([O-])c1cc(C(F)(F)F)ccc1N1CCc2ccccc21	68%
CC(NC(=O)c1cc2ccccc2o1)c1ccccc1 (configuration not stated)	.
SMILES	ST2 IL33 inh
CN(C(=O)Cc1c(C(=O)O)[nH]c2ccc(Cl)cc12)c1ccccc1F	.
CCN(CC)CCNC(=O)c1ccc(N=Cc2cc(Cl)cc(Cl)c2O)cc1	.
CC(C)C1Oc2ccc(Cl)cc2C2CC(c3cccs3)=NN21 (configuration not stated)	34%
COc1cc(C2OCC3C(c4ccc(O[C@@H]5O[C@H](COC(C)=O)[C@@H](O)[C@H](O)[C@H]5O[C@@H]5O[C@@H](C)[C@H](O)[C@@H](O)[C@H]5O)c(OC)c4)OCC23)ccc1O (some centres not stated)	.
CCOc1ccccc1-c1c(C#N)c(N)nc2c1CCCCCC2	.
Cc1csc2ncc(C(=O)Nc3ccc(Cl)cc3)c(=O)n12	.
Cc1c(C(=O)NCCC(C)C)oc2ccc(S(=O)(=O)N3CCOCC3)cc12	.
CCn1c(-c2ccc(OC)c(F)c2)csc1=Nc1ccccc1	73.0%
O=C(Nc1cccc(Cl)c1)c1cccc([N+](=O)[O-])c1	92%
O=C(O)c1cccc(C(=O)N2C[C@@H]3C[C@H](C2)c2ccc(NC(=O)c4ccccc4)c(=O)n2C3)c1	.
CN1CCN(c2cc(N3CCN(CCO)CC3)ccc2[N+](=O)[O-])CC1	.
O=C(NCc1ccccc1C(F)(F)F)c1cc(COc2ccc(F)cc2F)on1	.
Cc1ccccc1Cn1cc(NC(=O)c2cc(-c3ccc(F)cc3)on2)cn1	.
COc1ccc(S(=O)(=O)Nc2ccc3n(c2=O)C[C@H]2C[C@@H]3CN(C(=O)COc3ccccc3)C2)cc1	.
O=C(Cn1nc(-c2ccccc2)ccc1=O)NCc1cccnc1	.
COc1ccc(Cl)cc1-c1ncnc2[nH]ccc12	.
CC(C)CC(=O)Nc1ccc(NC(=O)c2cccs2)cc1	.
Cc1cccc(N=C2NC(=O)/C(=C\c3ccco3)S2)c1	31%
COc1ccc(CCNC(=O)COc2cc(C)ccc2C)cc1	.
CCCN(Cc1cccc([N+](=O)[O-])c1)CC1CC1	96%
O=C(c1cnc(Nc2ccccc2)nc1)N1CCOC(c2ccc(F)cc2)C1 (configuration not stated)	.
Cc1ccc(-c2nc(-c3ccncc3)no2)cc1C	.
O=[N+]([O-])c1cc(CN2CCOCC2)c(O)c2ncccc12	.
CN(CCc1cn[nH]c1)CC(=O)Nc1cnccn1	.
Cc1nc(CCNC(=O)C2CCC(=O)N(Cc3ccccn3)C2)nc2c1CCCC2 (configuration not stated)	.
SMILES	ST2 IL33 inh
CC1CCCCN1S(=O)(=O)c1cc(Br)cc2c1N(C(=O)C1CC1)CC2 (configuration not stated)	.
COc1nc(C)nc(NC(=O)NC(=O)c2c(Cl)nc(C)c(Cl)c2C)n1	.
CCOc1ccc(N=C2S/C(=C\c3ccc(N(C)C)cc3)C(=O)N2CC)cc1	56.0%
Cc1[nH]c2ccccc2c1C=C1C(=O)OC2(CCCCC2)OC1=O	48%
CN(C)CCNC(=O)C[C@@H]1O[C@H](CNC(=O)Nc2ccccc2)[C@@H](O)[C@H]1O	.
O=C(Nc1cccc2nccnc12)c1ccccc1	.
COC(=O)c1cccnc1N1CCCC(C(=O)c2ccc(SC)cc2)C1 (configuration not stated)	.
N/C(=N/OC(=O)c1ccc(Cl)cc1)c1ccncc1	.
Cc1ccc(NC(=O)c2cccc([N+](=O)[O-])c2)cc1C	.
COc1ccc(C(=O)Nc2cccc(NC(=O)c3ccccc3Cl)c2)cc1[N+](=O)[O-]	.
CCCOc1c(CNC2CCSC2)cccc1OC (configuration not stated)	.
O=c1/c(=C/c2cccc([N+](=O)[O-])c2)sc2n1CN(c1ccc3c(c1)OCO3)CN=2	36.0%
Cc1ccc(-c2ccc(/C=C3/C(=O)NN(c4ccc(F)cc4)C3=O)o2)c([N+](=O)[O-])c1C	42%
O=C(Nc1cccc(O)c1)c1noc2c1CCCC2	.
O=C(Cc1ccc(F)cc1)N1CCN=C1SCc1ccc(Br)cc1	.
CC(=O)N1CCc2c(sc(NC(=O)c3ccc(OC(C)C)cc3)c2-c2nc3ccccc3s2)C1	.
CN1CCCCC1CCNC(=O)c1ccc(-c2cccc3ncccc23)nc1 (configuration not stated)	.
CN1C[C@@H](NC(=O)Nc2cccc(F)c2)C[C@H]1c1nc(-c2ccc(F)cc2)no1	36%
Cc1ccc(C(=O)Nc2nc3ccc4sc(C)nc4c3s2)cc1	42%
NNc1nc(N)c2c(n1)-c1ccccc1CC21CCCCC1	.
O=C(c1ccc(F)cc1)n1cnc2ccccc21	.
CC(=O)c1ccc(NC(=O)N[C@H]2CO[C@H]3[C@@H]2OC[C@H]3OC(=O)Nc2cccc(C(C)=O)c2)cc1	85%
COc1cc2c(cc1OC)C(C(=O)N1CCCC1)C(c1ccc(SC)cc1)N(C)C2=O (configuration not stated)	.
COc1ccc2cc(S(=O)(=O)N3CCN(C)CC3)ccc2c1	.
OCCN(Cc1ccccc1)Cc1ccccc1	.
CCCCN(CC)Cc1c(C)[nH]c2ccccc2c1=O	.
